The values below come from PubChem BioAssay AID651699 (Sanford-Burnham Center for Chemical Genomics, 2012).

Molecules are shown by their SMILES. Among all 360,000 compounds or so, about 2,100 (0.58%) were called active. This is one part of a sample in which actives are shown more often than they occur. A number with no mark means an inactive call. No stated cut-off is given here; in the data, active means inhibition above about 36%; inactive means the rest.

The term inhibition denotes the relative decrease from the control value, in per cent.

The target of this assay is NEDD8-conjugating enzyme Ubc12 (Homo sapiens) + NEDD8-activating enzyme E1 regulatory subunit (Homo sapiens) (UniProt P61081+Q13564). The assay can be described thus: inhibitors of cullin neddylation, primary screen, biochemical, TR-FRET, uHTS, NAE and Ubc12 (AID 651699). As to conditions: at 25 µM, stronger effect = higher value. In general terms: Time-resolved FRET reads energy transfer from a long-lived donor to a nearby acceptor.
Chain of NEDD8-conjugating enzyme Ubc12 (Homo sapiens) + NEDD8-activating enzyme E1 regulatory subunit (Homo sapiens) (P61081 whole entry, looked up): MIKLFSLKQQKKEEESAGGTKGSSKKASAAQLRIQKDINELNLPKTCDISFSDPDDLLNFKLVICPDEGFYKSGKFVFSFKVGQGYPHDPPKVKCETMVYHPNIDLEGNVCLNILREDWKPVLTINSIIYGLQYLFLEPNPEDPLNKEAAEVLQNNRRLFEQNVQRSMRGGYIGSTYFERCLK
Chain of NEDD8-conjugating enzyme Ubc12 (Homo sapiens) + NEDD8-activating enzyme E1 regulatory subunit (Homo sapiens) (Q13564 whole entry, looked up): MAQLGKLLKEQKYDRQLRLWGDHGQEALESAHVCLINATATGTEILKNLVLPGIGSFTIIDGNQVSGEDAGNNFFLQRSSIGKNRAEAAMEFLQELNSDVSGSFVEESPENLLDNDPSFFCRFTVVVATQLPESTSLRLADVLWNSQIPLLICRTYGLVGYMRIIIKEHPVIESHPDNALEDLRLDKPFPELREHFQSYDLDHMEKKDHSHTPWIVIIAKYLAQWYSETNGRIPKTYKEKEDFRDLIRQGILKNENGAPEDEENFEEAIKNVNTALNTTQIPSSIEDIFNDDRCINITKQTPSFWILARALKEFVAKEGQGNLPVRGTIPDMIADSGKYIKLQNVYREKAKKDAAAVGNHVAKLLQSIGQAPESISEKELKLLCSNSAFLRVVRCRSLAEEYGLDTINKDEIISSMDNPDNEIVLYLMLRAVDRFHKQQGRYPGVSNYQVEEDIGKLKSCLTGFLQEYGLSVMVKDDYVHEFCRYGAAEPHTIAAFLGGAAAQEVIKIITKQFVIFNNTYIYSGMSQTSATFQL
In the case of `O=C(c1cc2ccccc2s1)N1CCN(c2ccccn2)CC1`, the inhibition was -7.27%.

For `COc1ccc(Br)cc1/C=N/Nc1ccc(Cl)c(C(=O)O)c1`, the inhibition was 45.1% (active).

Take `O=C(O)CCc1nc2cc(Cl)ccc2n(Cc2ccccc2)c1=O`: the inhibition is 9.12%.

For the compound `COc1ccc2oc(C(=O)OCC(=O)N(CC(C)C)c3c(N)n(Cc4ccccc4)c(=O)[nH]c3=O)c(C)c2c1`, the inhibition was 44.4% (active).

In the case of `COc1ccc2oc(C(=O)N(CC(C)C)C3CCS(=O)(=O)C3)c(C)c2c1` (stereo not given), the inhibition is 2.83%.

`CCOc1cc(C(=O)Nc2c(C)ccc3nsnc23)cc(OCC)c1OCC`: the inhibition is 41.7% (active).

Take `Cc1cc(C)cc(NC(=S)NCCCN2CCOCC2)c1`: the inhibition was 0.98%.

As to `COC(=O)c1cc2c(N)c(C(=O)c3ccc(Cl)cc3)sc2nc1C(OC)OC`, the inhibition was 12.2%.

As for `COc1cc(C2NC(=O)NC(c3ccccc3)=C2C(C)=O)c(Br)cc1OCC(N)=O` (stereo not given), the inhibition is 9.92%.

For the compound `CCOc1ccc2[nH]c(=O)c(CN(Cc3nnnn3Cc3ccccc3)CC3CCCO3)cc2c1` (stereo not given), the inhibition is 48% (active).

Regarding `O=C(NNc1c2ccccc2nc2ccccc12)c1cc2ccccc2cc1O`, the inhibition was -10.9%.

Turning to `Cc1cccc2cc3c(N)c(C(=O)N4CCCc5ccccc54)sc3nc12`, the inhibition was -5.05%.

As for `COc1cccc(OC)c1C(=O)Nc1ccc(Cc2ccncc2)cc1`, the inhibition was 7.29%.

On to `O=C(O)c1ccc2c(=O)n3c(nc2c1)/C(=C/c1ccc(OC(F)F)cc1OC(F)F)CC3`, for which the inhibition is 41% (active).

As for `COc1ccc2c(c1OC)C(=O)N(c1ncn[nH]1)C2`, the inhibition is 39.8% (active).

Turning to `CCCCC(=O)N(C)c1c(CC)nc2c(OCc3ccc(Cl)cc3Cl)cccn12`, the inhibition is 8.51%.

Consider `COc1ccc2c(c1)C(C)=CC(C)(C)N2C(=O)CNCc1ccc2c(c1)OCO2`, for which the inhibition is -2.09%.

Take `Clc1cccc(Cc2c(-c3cccc(Cl)c3)nc3ccc(Cl)cn23)c1`: the inhibition is -36.7%.

For `Cc1noc(C)c1CCC(=O)O`, the inhibition was -7.17%.

For `CCCCNS(=O)(=O)c1ccc(S(=O)(=O)n2cnc3ccccc32)cc1`, the inhibition is -2.84%.

On to `CCOc1ccc2nc(NCCNC(=O)C(C)(C)C)c(C)cc2c1`, for which the inhibition is 42.5% (active).

Regarding `CCN1CCCC1CNC(=O)Cn1cnc2ccc(S(=O)(=O)N3CCC(C)CC3)cc2c1=O` (stereo not given), the inhibition is -2.38%.

Take `O=C1OC(Cc2ccccc2)C(c2ccccc2)C1=O` (stereo not given): the inhibition is -10.9%.

For the compound `COc1ccc(S(=O)(=O)N2CCN(C)CC2)c(C)c1`, the inhibition was -9.29%.

For the compound `CCOc1ccc2nc(Cl)c(C3CC(c4ccccc4)=NN3C(=O)c3cccs3)cc2c1` (stereo not given), the inhibition is -162%.

In the case of `COc1cccc(/C=C/C(=O)OCC(=O)N2CCN(c3ccccc3)CC2)c1`, the inhibition was 31.1%.

For `COc1cccc(C2CC(c3cccs3)=NN2C(=O)CSC2=NCCS2)c1OC` (stereo not given), the inhibition was 47.3% (active).

Take `CC(=O)c1ccc(NC(=O)c2ccc(-n3cncn3)c([N+](=O)[O-])c2)cc1`: the inhibition was -41.9%.

On to `O=C1c2ccccc2C(c2nc3ccccc3[nH]2)N1c1ccccc1` (stereo not given), for which the inhibition was 4.84%.

On to `Cc1ccc(C(CNC(=O)Nc2cccc(C)c2)N2CCN(C)CC2)cc1` (stereo not given), for which the inhibition is -3.56%.

For `COc1cc(NC(=O)CCNC(=O)Cn2ccc3ccccc3c2=O)cc(OC)c1OC`, the inhibition is 5.61%.

In the case of `COc1cc(C2C(C(=O)c3cccs3)=C(O)C(=O)N2CCN2CCOCC2)ccc1OCCC(C)C` (stereo not given), the inhibition is -13.5%.

For `COc1ccc([N+](=O)[O-])cc1C1NN=C(c2cccc3ccccc23)S1` (stereo not given), the inhibition was -3.56%.

For `COc1cc(S(=O)(=O)N2CCOCC2)ccc1NC(=O)COc1ccc(N(C)S(=O)(=O)c2ccc(C)cc2)cc1`, the inhibition was -8.3%.

On to `Cc1ccc(S(=O)(=O)N(Cc2cc3ccccc3[nH]c2=O)CC2CCCO2)cc1` (stereo not given), for which the inhibition was 11.6%.

`COc1ccc(-n2nc(C(=O)NCC(=O)N3CCN(c4ccccc4OC)CC3)c3ccccc3c2=O)c(OC)c1`: the inhibition is 6.66%.

With `CCCNC(=O)CCn1nc(-c2ccccc2)c2ccccc2c1=O`, the inhibition was -0.32%.

Turning to `O=S(=O)(NC1CC2CCC1C2)c1ccc(Cl)cc1` (stereo not given), the inhibition is -2.94%.

In the case of `Cc1ccc2nsnc2c1NC(=O)c1ccccc1[N+](=O)[O-]`, the inhibition was -26.4%.

`CC(=O)OCC(C)n1c(=O)c2ccccc2n1C(C)=O` (stereo not given): the inhibition is 16.7%.

Regarding `COCCNC(=O)Nc1ccc2nc(-c3ccco3)c(-c3ccco3)nc2c1`, the inhibition was 49.3% (active).

As to `CS(=O)(=O)Nc1ccc(C2=NN(S(C)(=O)=O)C(c3cccs3)C2)cc1` (stereo not given), the inhibition was 51.1% (active).

On to `O=C(Cn1nnc(-c2ccccc2)n1)N/N=C/c1ccc(-c2ccc(Cl)cc2)o1`, for which the inhibition is 28.8%.

On to `Cc1ccccc1NC(=O)COc1cccc2c1CCNC2=O`, for which the inhibition is -9.32%.

Regarding `CCCCNc1nc2ccccc2nc1NS(=O)(=O)c1cccs1`, the inhibition is 19.1%.

For `COC(=O)C1=CN(Cc2ccc(OC)cc2)C=C(C(=O)OC)C1c1ccc(O)c(OC)c1`, the inhibition is 40.7% (active).

`O=C(Cn1cc(/C=N/NC(=O)c2cccc(C(F)(F)F)c2)c2ccccc21)Nc1ccc(F)cc1`: the inhibition is 44% (active).

Regarding `C/C(=N\Nc1nc(N2CCOCC2)nc(N2CCOCC2)n1)c1ccc([N+](=O)[O-])cc1`, the inhibition is -9.47%.

With `CC(C)(C)OC(=O)NNc1c2ccccc2nc2ccccc12`, the inhibition was 48% (active).

Turning to `CCN(CC)C(=O)C1=C(C)N(Cc2ccc(C(C)(C)C)cc2)C(=O)C(CC(=O)NCc2cccc3ccccc23)C1` (stereo not given), the inhibition was -9.92%.

For `CN(CC(=O)Nc1cccc(F)c1)C(=O)C1CC(=O)N(CCc2ccccc2)C1` (stereo not given), the inhibition was -1.18%.

As for `O=C(NNC(=O)C1CCC1)c1ccccc1`, the inhibition is -19.3%.

Take `O=C(CNC(=O)c1ccc(Br)o1)NCC1CCCO1` (stereo not given): the inhibition is 10.6%.

`CC(=O)N(c1ccc2oc(=O)sc2c1)S(=O)(=O)c1ccc(C)cc1`: the inhibition was 0.47%.

Consider `Cc1cc(C)c2[nH]c(=O)c(CN(Cc3ccccc3)C(=S)NCCCN(C)C)cc2c1`, for which the inhibition was 2.15%.

As to `COCCn1c(C)cc(C(=O)COC(=O)/C=C/c2cccc(OC)c2)c1C`, the inhibition was 12.7%.

Turning to `CS(=O)(=O)Nc1cccc(C2=NN(C(=O)c3cccc(F)c3)C(c3cccs3)C2)c1` (stereo not given), the inhibition is -5.27%.

As for `CN(C)c1ccc2c(=O)[nH][nH]c(=O)c2c1`, the inhibition is 33.3%.

As to `O=c1cc(CN2CCN(c3cccc(Cl)c3)CC2)c2cc3c(cc2o1)CCCC3`, the inhibition was -45.2%.

Turning to `COc1cc2c(cc1NC(=O)COC(=O)/C=C/c1ccccc1)oc1ccccc12`, the inhibition was 29.1%.
